Results filed as inconclusive are left out. Where a structure was tested more than once in an assay, its records may differ in their call. The source made the active and inactive calls. Unless noted, calls come from the whole dose curve.

This is an account of results in PubChem BioAssay (Tox21).

The nature of assay [1]: qHTS assay to identify small molecule agonists of the vitamin D receptor (VDR) signaling pathway - cell viability counter screen (AID 743224; active = well fitted curve in the direction sought with a large enough effect in the repeat runs; an effect the other way counts as inactive or inconclusive; note: series mostly up to about 63 µM; % is set by controls: 0 for no effect and ±100 for the full control effect; nearly all actives have a fitted effect of over 50% in size). In outline:
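VDR-bla cell line, quantitative HTS format; 16 h compound incubation (37C, 5% CO2); ATP-based CellTiter-Glo luminescence measured in the reporter assay wells.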
On the technique in general: Quantitative high-throughput screening tests each substance at several concentrations.

Assay [2] can be described thus: qHTS assay to identify small molecule antagonists of the vitamin D receptor (VDR) signaling pathway - cell viability counter screen (AID 743225; active = well fitted curve in the direction sought with a large enough effect in the repeat runs; an effect the other way counts as inactive or inconclusive; note: % is set by controls: 0 for no effect and ±100 for the full control effect; nearly all actives have a fitted effect of over 50% in size). The gist of the method:
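VDR-bla HEK 293T cells, 4 h pre-incubation at 37C, then compound plus 1-alpha,25-dihydroxyvitamin D3 (3 nM final) for 16 h. After the beta-lactamase FRET read, CellTiter-Glo was added to the same wells; luminescence after 30 min at room temperature.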

Assay [3] is described as follows: qHTS assay to identify small molecule agonists of the NFkB signaling pathway (AID 1159509; active = well fitted curve in the direction sought with a large enough effect in the signal ratio in the repeat runs, not every such curve was filed as active; the % refers to the signal ratio; note: series mostly up to about 61 µM; % is set by controls: 0 for no effect and ±100 for the full control effect). The gist of the method:
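After overnight attachment, reporter cells received test compounds, DMSO or positive controls and were incubated 5 hr at 37 C. FRET substrate was then added for 1.5 hr at room temperature before dual-emission fluorescence reading.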

Assay [4] is described as follows: qHTS assay to identify small molecule agonists of the NFkB signaling pathway - cell viability counter screen (AID 1159515). Note: series mostly up to about 61 µM; % is set by controls: 0 for no effect and ±100 for the full control effect; nearly all actives have a fitted effect of over 55% in size. In outline:
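Viability in NFkB-bla ME-180 cells was measured by CellTiter-Glo luminescence, 30 min room temperature, in wells already treated 5 hr with compounds and read for reporter FRET.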

Assay [5] in a line: qHTS assay to identify small molecule agonists of the endoplasmic reticulum stress response signaling pathway (AID 1159516; active = well fitted activation curve with a large enough effect in the signal ratio in the repeat runs, not every such curve was filed as active; the % refers to the signal ratio; note: % is set by controls: 0 for no effect and ±100 for the full control effect). The gist of the method: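 ER stress element reporter (bla) in HeLa. 1,500 cells/well, overnight attachment; 5 hr compound; 2 hr RT substrate; dual-emission fluorescence.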
Assay [6] is described as follows: qHTS assay to identify small molecule agonists of the endoplasmic reticulum stress response signaling pathway - cell viability counter screen (AID 1159517).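 Note: HeLa cells carrying an ER stress response element beta-lactamase reporter; series mostly up to about 61 µM; % is set by controls: 0 for no effect and ±100 for the full control effect; nearly all actives have a fitted effect of over 50% in size.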 In outline: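 Counter-screen wells were identical to the reporter wells. Cells were plated at 1,500 per well and dosed for 5 hr, then read for luminescence 30 min after CellTiter-Glo addition.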
Assay [7] can be described thus: qHTS assay to identify small molecule antagonists of the retinoid-related orphan receptor gamma (ROR-gamma) signaling pathway - cell viability counter screen (AID 1159520; active = well fitted curve in the direction sought with a large enough effect in the repeat runs; an effect the other way counts as inactive or inconclusive; note: % is set by controls: 0 for no effect and ±100 for the full control effect; nearly all actives have a fitted effect of over 50% in size). The gist of the method:
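Tet-on ROR gamma CHO cells were given compounds for 2 hr, then doxycycline hyclate at 1 uM final, and incubated 16 hr at 37 C. Viability was measured as ATP content by CellTiter-Glo luminescence.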

The target of assay [8] is Nuclear receptor ROR-gamma (Homo sapiens) (UniProt P51449). The assay can be described thus: qHTS assay to identify small molecule antagonists of the retinoid-related orphan receptor gamma (ROR-gamma) signaling pathway (AID 1159521; active = well fitted curve in the direction sought with a large enough effect in the repeat runs; an effect the other way counts as inactive or inconclusive; note: nearly all actives have a fitted effect of over 50% in size; note: potency is the fitted concentration of half-maximal effect). In outline:
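Tet-on RORγ CHO cells carrying a ROR response element–luciferase reporter were pretreated with compounds for 2 h, then induced with 1 uM (final) doxycycline hyclate for 16 h at 37 C. Antagonism was read as decreased ONE-Glo luminescence.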

Assay [9] in a line: qHTS assay to identify small molecule agonists of the AP-1 signaling pathway - cell viability counter screen (AID 1159525). Note: nearly all actives have a fitted effect of over 55% in size. In outline: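 AP-1-bla ME-180 cells in Opti-MEM with 0.5% dialyzed FBS, compound exposure 5 h at 37 C in 15-point titration. Viability read in the same wells as ATP content by CellTiter-Glo luminescence, normalised to tetra-n-octylammonium bromide and DMSO controls.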

Assay [10] can be described thus: qHTS assay to identify small molecule agonists of the AP-1 signaling pathway (AID 1159526). Note: % is set by controls: 0 for no effect and ±100 for the full control effect.

For the compound `Cc1occc(=O)c1O`, the Potency entry in assay [1], in assay [7], in [8] and in assay [9] was “inactive” each time. The compound was classed as inactive in [2], in assay [3], in assay [4], in [5], in assay [6] and in assay [10].
For `C=CCOC(=O)c1ccccc1C(=O)OCC=C`, the Potency result in assay [1], in [7], in assay [8] and in [9] was “inactive” throughout. The result in assay [2], in assay [3], in assay [4], in assay [5], in assay [6] and in assay [10] was inactive.
For `CCCCCCCCCCCCCCCO`, the Potency entry in assay [1], in [7], in [8] and in [9] was “inactive” throughout. Also, the outcome in assay [2], in [3], in assay [4], in assay [5], in assay [6] and in [10] was inactive.
As to `O=C=NCCCCCCN=C=O`, the Potency entry in assay [1], in assay [7] and in assay [9] was “inactive” throughout. Moreover, the result in [2], in assay [3], in assay [4], in [5], in assay [6] and in assay [10] was inactive. In assay [8], the Potency was 26.7 µM (active) and inactive.
As for `O=C(O)c1ccccc1C(c1ccc(O)cc1)c1ccc(O)cc1`, the Potency result in assay [1], in [7], in [8] and in assay [9] was “inactive” each time. The result in [2], in [3], in [4], in [5], in [6] and in assay [10] was inactive.
In the case of `CCN(CC)c1ccc(C(=O)c2ccccc2C(=O)O)c(O)c1`, the Potency entry in assay [1], in assay [7], in [8] and in [9] was “inactive” in each case. Further, the result in assay [2], in [3], in assay [4], in [5], in assay [6] and in [10] was inactive.
Regarding `O=C(O)CCCC[C@@H]1SC[C@@H]2NC(=O)N[C@@H]21`, the Potency result in assay [1], in assay [7], in assay [8] and in [9] was “inactive” each time. Also, the compound was called inactive in assay [2], in [3], in assay [4], in assay [5], in assay [6] and in [10].
Turning to `CCCCN(CCCC)CCCC`, the Potency entry in assay [1], in [7], in assay [8] and in assay [9] was “inactive” throughout. In addition, the compound was classed as inactive in [2], in assay [3], in assay [4], in [5], in assay [6] and in assay [10].
As to `CCCCCCCCCCCCc1ccccc1`, the Potency result in [1], in [7], in assay [8] and in assay [9] was “inactive” in each case. Also, the result in [2], in assay [3], in assay [4], in [5], in assay [6] and in assay [10] was inactive.
For `c1ccc2scnc2c1`, the Potency result in assay [1], in assay [7], in assay [8] and in [9] was “inactive” each time. Besides, the result in assay [2], in assay [3], in assay [4], in [5], in assay [6] and in [10] was inactive.
Take `O=C(O)c1cc(C(=O)O)cc(S(=O)(=O)O)c1`: the Potency result in assay [1], in [7], in assay [8] and in assay [9] was “inactive” throughout. Further, the compound was called inactive in assay [2], in [3], in assay [4], in assay [5], in assay [6] and in assay [10].
In the case of `CC1=C(C)S(=O)(=O)CCS1(=O)=O`, the Potency result in [1], in assay [7] and in assay [9] was “inactive” throughout. Besides, the result in [2], in [3], in [4], in assay [5], in [6] and in assay [10] was inactive. Moreover, in [8], the Potency is 54.5 µM (active).
Take `CCC(O)OCCCOC` (stereo unspecified): the Potency result in assay [1], in assay [7], in [8] and in assay [9] was “inactive” throughout. In addition, the outcome in assay [2], in [3], in assay [4], in [5], in assay [6] and in [10] was inactive.
For `O=P(OC(CCl)CCl)(OC(CCl)CCl)OC(CCl)CCl`, the Potency result in assay [1], in assay [7] and in assay [9] was “inactive” in each case. Besides, the outcome in [2], in [3], in assay [4], in [5] and in [6] was inactive.
Consider `CN(C)CCCN`, for which the Potency entry in assay [1], in assay [7], in assay [8] and in [9] was “inactive” each time. The outcome in assay [2], in [3], in assay [4], in assay [5], in assay [6] and in [10] was inactive.
For `COCCCOc1ccnc(CS(=O)c2nc3ccccc3[nH]2)c1C` (stereo unspecified), the Potency entry in assay [1], in assay [7], in assay [8] and in assay [9] was “inactive” throughout. In addition, the outcome in assay [3], in [5], in assay [6] and in [10] was inactive.
`CC1=CC(=O)NS(=O)(=O)O1`: the Potency result in [1], in assay [7], in assay [8] and in assay [9] was “inactive” throughout. In addition, the call in assay [2], in [3], in [4], in assay [5], in [6] and in assay [10] was inactive.
In the case of `O=S1(=O)CC=CC1`, the Potency result in [1], in assay [7], in [8] and in assay [9] was “inactive” throughout. In addition, the call in assay [2], in assay [3], in [4], in [5], in [6] and in [10] was inactive.
As for `COc1ccc(NC(C)=O)cc1N`, the Potency entry in [1], in assay [7] and in [9] was “inactive” each time. Also, the compound was classed as inactive in assay [2], in assay [3], in [4], in assay [5], in assay [6] and in [10].
Turning to `O=C1CCC(N2C(=O)c3ccccc3C2=O)C(=O)N1` (stereo unspecified), the Potency result in [1], in [7] and in assay [9] was “inactive” in each case. Further, the compound was classed as inactive in assay [2], in assay [3], in assay [4], in assay [5], in assay [6] and in assay [10].
Regarding `O=C(O)[C@H](O)[C@@H](O)[C@H](O)[C@H](O)CO`, the Potency entry in assay [1], in assay [7] and in assay [9] was “inactive” in each case. Moreover, the result in [2], in [3], in assay [4], in assay [5] and in assay [6] was inactive. Also, the activation in [10] was 7.9% [at 2.72 µM] (inactive).
Regarding `OCC(CO)(CBr)CBr`, the Potency result in [1], in [7], in assay [8] and in assay [9] was “inactive” each time. Also, the call in assay [2], in assay [3], in assay [4], in [5], in assay [6] and in [10] was inactive.
Turning to `CCC(O)OC(O)CC` (stereo unspecified), the Potency entry in assay [1], in assay [7] and in [9] was “inactive” each time. Besides, the result in assay [2], in assay [3], in assay [4], in assay [5], in [6] and in assay [10] was inactive.
As to `Nc1cc([N+](=O)[O-])ccc1O`, the Potency entry in assay [1], in assay [7], in [8] and in [9] was “inactive” in each case. For the same compound, the compound was classed as inactive in assay [2], in assay [3], in assay [4], in [5], in assay [6] and in [10].
Consider `O=c1[nH]c(=O)n([C@H]2C[C@H](O)[C@@H](CO)O2)cc1Br`, for which the Potency result in assay [1], in [7] and in [9] was “inactive” throughout. For the same compound, the compound was classed as inactive in assay [2], in assay [3], in assay [4], in assay [5], in assay [6] and in assay [10].
